From paper PMC7862700, “An all-to-all approach to the identification of sequence-specific readers for epigenetic DNA modifications on cytosine”

Legend:
Assay in all cases: DAPPL (digital affinity profiling via proximity ligation, sequencing); 10 mM Tris-HCl pH 7.5, 50 mM NaCl, 1 mM DTT, 4% glycerol, room temperature, 30 min; GST-TFs on glutathione beads, 16-mer random dsDNA library, 0.1% formaldehyde crosslink after washing; high values mean tight binding
Details in all cases: protein: recombinant; tags: N-terminal GST; dsDNA, one strand shown
FLI1 = molecular target: T1, FLI1 (Homo sapiens, UniProt Q01543 1-452)
T1 sequence: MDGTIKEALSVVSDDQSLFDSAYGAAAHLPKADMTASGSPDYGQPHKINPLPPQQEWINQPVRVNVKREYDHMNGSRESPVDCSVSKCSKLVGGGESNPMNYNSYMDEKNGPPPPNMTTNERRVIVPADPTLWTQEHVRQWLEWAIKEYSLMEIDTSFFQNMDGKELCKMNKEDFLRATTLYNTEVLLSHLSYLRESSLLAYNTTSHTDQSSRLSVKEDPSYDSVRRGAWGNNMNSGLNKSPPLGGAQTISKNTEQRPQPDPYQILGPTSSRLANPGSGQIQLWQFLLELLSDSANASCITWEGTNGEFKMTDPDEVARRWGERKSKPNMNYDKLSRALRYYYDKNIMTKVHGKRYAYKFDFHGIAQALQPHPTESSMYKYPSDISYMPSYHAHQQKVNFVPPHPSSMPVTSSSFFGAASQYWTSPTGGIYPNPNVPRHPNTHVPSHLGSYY
In short: (§1)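 Sequencing on an Illumina NextSeq500 followed washing, crosslinking with 0.1% formaldehyde, proximity ligation (BsaI/T4 ligase, 1 h, 37 °C) and PCR amplification of pools that had been incubated for 30 min at room temperature with 200 nmole of a random double-stranded 16-mer DNA library in Tris/NaCl/DTT/glycerol buffer. Each pool held DNA-barcoded human transcription factors, expressed in yeast as GST fusions and captured on glutathione beads, plus a tag-only sample. Binding signal is a hexamer's read frequency for a factor divided by its frequency in the tag-only sample.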

ELK1 = molecular target: T2, ELK1 (Homo sapiens, UniProt P19419 1-428)
T2 sequence: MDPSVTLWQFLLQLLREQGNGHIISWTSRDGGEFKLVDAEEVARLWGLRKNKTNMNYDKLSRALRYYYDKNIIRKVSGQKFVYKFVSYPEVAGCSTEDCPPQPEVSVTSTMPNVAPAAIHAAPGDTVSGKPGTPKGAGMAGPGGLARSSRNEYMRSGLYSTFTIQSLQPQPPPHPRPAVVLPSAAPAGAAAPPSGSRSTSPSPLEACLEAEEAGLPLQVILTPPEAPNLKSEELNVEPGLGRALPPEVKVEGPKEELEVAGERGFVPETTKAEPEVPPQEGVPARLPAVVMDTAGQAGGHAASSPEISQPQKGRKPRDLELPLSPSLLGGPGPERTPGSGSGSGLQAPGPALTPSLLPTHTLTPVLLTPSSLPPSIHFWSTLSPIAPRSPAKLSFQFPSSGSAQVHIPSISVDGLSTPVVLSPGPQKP
In short: as §1

GABPA = molecular target: T3, GABPA (Homo sapiens, UniProt Q06546 1-454)
T3 sequence: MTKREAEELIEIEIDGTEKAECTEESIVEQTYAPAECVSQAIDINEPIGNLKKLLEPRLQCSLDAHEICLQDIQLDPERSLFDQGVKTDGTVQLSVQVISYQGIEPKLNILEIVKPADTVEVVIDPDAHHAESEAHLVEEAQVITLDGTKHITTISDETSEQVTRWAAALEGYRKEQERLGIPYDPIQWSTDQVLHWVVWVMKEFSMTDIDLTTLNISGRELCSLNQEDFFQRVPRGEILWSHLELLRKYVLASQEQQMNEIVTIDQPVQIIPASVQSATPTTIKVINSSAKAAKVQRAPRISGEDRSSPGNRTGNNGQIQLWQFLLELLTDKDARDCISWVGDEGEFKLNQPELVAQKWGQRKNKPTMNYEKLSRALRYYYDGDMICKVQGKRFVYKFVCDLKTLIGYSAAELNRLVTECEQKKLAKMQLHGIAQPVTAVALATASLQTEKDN
In short: as §1

ERG = molecular target: T4, ERG (Homo sapiens, UniProt P11308 1-479)
T4 sequence: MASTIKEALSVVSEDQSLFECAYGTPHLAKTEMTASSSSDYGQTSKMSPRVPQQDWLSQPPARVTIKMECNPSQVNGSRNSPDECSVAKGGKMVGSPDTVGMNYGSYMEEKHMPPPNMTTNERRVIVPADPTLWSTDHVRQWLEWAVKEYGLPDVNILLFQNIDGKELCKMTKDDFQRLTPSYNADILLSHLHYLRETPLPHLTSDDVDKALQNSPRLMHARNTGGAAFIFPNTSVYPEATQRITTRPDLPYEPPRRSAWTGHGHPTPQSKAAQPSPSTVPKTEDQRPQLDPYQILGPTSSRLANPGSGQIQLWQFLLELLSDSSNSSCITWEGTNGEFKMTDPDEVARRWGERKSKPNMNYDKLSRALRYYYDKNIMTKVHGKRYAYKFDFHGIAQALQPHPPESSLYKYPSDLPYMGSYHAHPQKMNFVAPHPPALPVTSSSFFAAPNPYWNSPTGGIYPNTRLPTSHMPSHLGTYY
In short: as §1

ELF1 = ELF1 (Homo sapiens, UniProt P32519 1-619)
In short: as §1

EHF = molecular target: T5, EHF (Homo sapiens, UniProt Q9NZC4 1-300)
T5 sequence: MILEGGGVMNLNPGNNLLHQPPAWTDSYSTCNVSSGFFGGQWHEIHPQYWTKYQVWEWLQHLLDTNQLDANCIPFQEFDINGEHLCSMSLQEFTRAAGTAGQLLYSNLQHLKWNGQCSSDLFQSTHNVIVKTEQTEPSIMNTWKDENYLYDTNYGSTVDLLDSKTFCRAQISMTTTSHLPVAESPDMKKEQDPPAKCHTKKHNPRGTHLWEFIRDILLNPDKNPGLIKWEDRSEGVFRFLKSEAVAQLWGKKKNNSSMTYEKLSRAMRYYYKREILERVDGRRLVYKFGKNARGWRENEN
In short: as §1

SPI1 = SPI1 (Homo sapiens, UniProt P17947 1-270)
In short: as §1

SPIB = SPIB (Homo sapiens, UniProt Q01892 1-262)
In short: as §1

ELK3 = molecular target: T6, ELK3 (Homo sapiens, UniProt P41970 1-407)
T6 sequence: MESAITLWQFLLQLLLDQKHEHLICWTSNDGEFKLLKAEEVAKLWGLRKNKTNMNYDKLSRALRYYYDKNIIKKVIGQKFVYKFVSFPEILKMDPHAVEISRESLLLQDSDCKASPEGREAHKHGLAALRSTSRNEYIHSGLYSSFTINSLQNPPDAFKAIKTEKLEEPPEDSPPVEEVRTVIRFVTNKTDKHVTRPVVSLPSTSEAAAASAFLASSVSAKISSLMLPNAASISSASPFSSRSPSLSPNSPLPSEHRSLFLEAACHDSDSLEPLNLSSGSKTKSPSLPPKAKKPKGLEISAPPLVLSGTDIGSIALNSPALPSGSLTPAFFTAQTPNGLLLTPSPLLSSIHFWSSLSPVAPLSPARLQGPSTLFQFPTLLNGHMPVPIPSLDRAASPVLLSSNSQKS
In short: as §1

Sequence of ELF1 (P32519 whole entry): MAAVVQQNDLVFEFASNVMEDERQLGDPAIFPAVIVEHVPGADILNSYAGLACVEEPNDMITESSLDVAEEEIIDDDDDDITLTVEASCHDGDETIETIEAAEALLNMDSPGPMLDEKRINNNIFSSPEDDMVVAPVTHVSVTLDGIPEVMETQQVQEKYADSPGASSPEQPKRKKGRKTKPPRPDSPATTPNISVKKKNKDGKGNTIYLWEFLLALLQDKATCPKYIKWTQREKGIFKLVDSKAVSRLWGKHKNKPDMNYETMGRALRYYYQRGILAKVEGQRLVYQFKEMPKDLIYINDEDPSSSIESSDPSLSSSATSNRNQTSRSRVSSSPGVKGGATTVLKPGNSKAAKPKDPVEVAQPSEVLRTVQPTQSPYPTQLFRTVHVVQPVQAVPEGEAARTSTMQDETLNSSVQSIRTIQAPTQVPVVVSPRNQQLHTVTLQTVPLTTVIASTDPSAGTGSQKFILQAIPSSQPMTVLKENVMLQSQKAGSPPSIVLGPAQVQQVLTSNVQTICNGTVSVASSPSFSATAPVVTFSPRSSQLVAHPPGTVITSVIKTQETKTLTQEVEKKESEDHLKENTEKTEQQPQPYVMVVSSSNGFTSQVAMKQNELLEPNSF
Sequence of SPIB (Q01892 whole entry): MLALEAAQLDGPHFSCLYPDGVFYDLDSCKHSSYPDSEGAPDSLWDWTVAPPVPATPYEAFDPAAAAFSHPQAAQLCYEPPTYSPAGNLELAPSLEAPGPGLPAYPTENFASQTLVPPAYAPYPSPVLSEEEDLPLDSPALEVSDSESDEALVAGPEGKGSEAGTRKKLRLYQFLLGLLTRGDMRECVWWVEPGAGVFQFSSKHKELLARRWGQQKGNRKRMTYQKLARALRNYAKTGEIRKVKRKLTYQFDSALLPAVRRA

For GATTCA, the binding signal (FLI1) was 1.11 fold enrichment (6-mer frequency, TF over GST control), the binding signal (ELK1) was 1.15 fold enrichment (6-mer frequency, TF over GST control) and the binding signal (GABPA) was 1.17 fold enrichment (6-mer frequency, TF over GST control). For the same sequence, the binding signal (ERG) was 1.11 fold enrichment (6-mer frequency, TF over GST control), the binding signal (ELF1) was 1.17 fold enrichment (6-mer frequency, TF over GST control) and the binding signal (EHF) was 1.18 fold enrichment (6-mer frequency, TF over GST control). For the same sequence, the binding signal (SPI1) was 1.16 fold enrichment (6-mer frequency, TF over GST control), the binding signal (SPIB) was 1.04 fold enrichment (6-mer frequency, TF over GST control) and the binding signal (ELK3) was 1.1 fold enrichment (6-mer frequency, TF over GST control).
